High-throughput results as filed in PubChem BioAssay.
TPT1 inhibitor – C. albicans TPT1 enzyme inhibition. 300,000 compounds, 0.81% hits. inhibition, % at 5 µM. recombinant caTPT1, FP RNA substrate dephosphorylation. AID 1962;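 active means inhibition above the mean of all tested compounds plus 3 SD, set per screening campaign, cut at about 24% in these data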
Myeloid diff 2 – compounds promoting myeloid differentiation; ER-HoxA9 myeloid progenitors, lysozyme-GFP differentiation, flow cytometry; AID 624256; calls only at 10 µM; 360,000 compounds, 1% hits;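 active means normalized GFP-positive differentiation at or above the plate's own cutoff, the solvent-only control mean plus 3 SD; inconclusive means no clear call, values can overlap the other calls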;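 further: cells exposed to compound for four days before flow analysis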
Rpn11 inh – blocks the human proteasome subunit Rpn11. O00487. human 26S proteasome, Ub4-pepOG fluorescence polarization; 20S core pre-blocked with epoxomicin. inhibition, % at 20 µM. 360,000 compounds, 0.59% hits;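 active means inhibition at 20 µM, scaled to each plate's controls, above about 33%, limit read from the data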
HNF4A DNA FP – change in binding of human HNF4 alpha to DNA; P41235; HNF4a-FITC DNA binding, fluorescence polarization, 1 h; activity change, % at 10 µM; 360,000 compounds, 0.3% hits; AID 1224865; in the data active means activity change above about 30%, passing the limit was not always enough
Target sequence (P41235 whole entry, looked up): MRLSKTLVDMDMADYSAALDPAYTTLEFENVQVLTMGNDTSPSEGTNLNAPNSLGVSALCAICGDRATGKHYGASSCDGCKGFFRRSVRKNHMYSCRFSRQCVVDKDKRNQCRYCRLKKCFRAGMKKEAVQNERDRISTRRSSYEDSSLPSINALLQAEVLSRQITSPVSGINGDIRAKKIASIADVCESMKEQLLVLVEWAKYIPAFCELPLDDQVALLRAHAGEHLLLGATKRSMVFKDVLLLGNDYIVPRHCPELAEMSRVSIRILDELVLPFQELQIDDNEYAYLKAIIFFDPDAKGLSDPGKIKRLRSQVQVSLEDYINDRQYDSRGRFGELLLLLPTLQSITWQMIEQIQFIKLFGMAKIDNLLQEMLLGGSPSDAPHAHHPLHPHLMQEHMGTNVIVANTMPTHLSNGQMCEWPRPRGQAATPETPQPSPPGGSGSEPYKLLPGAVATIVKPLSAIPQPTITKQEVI
TPT1 inh confirm – confirmation of Candida albicans TPT1 inhibitors | shares compounds with TPT1 inhibitor | recombinant caTPT1, fluorescence polarization, RNase T1 coupled | 2,400 compounds, 74% hits | inhibition, % at 5 µM;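 active means inhibition above the primary screen limit, the mean inhibition of all tested compounds plus 3 SD, cut at about 25% in these data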
RNase T1 inh – RNase T1 inhibition in TPT1 counter-screen; shares compounds with TPT1 inhibitor; RNase T1 cleavage, fluorescence polarization, 1536-well; inhibition, % at 5 µM; 2,400 compounds, 83% hits;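 active means inhibition above the solvent-only control well mean plus 3 SD, limit set per screening run, cut at about 23% in these data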;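 further: inhibitors block cleavage so intact labeled substrate keeps polarization high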
Target sequence (P00651 whole entry, looked up): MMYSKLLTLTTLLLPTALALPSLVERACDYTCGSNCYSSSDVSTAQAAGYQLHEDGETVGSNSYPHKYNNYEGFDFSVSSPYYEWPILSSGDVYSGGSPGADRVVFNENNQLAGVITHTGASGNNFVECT
Of the large screens only hits and unclear results are named; the others gave an inactive call (follow-up assays come after a bar, where shown). Most compounds without a hit are left out; they make up all but 2.1% or so of the library.

N#Cc1c(Sc2ncc(C(F)(F)F)cc2Cl)nsc1C/C=N\OCc1c(F)cccc1Cl	TPT1 inhibitor 35.9 (not shown: Rpn11 inh) | TPT1 inh confirm inactive | RNase T1 inh 33.2
CCN(CC)Cc1c(O)ccc2c1O/C(=C\C=C\c1ccccc1)C2=O	none (not shown: Myeloid diff 2, Rpn11 inh)
CCOc1ccc(CCNC(=O)CN(C)S(=O)(=O)c2cccc3nsnc23)cc1OCC	none
N#C/C(=C\c1ccccc1)C(=O)NCc1ccc(F)cc1	none (no result: Myeloid diff 2)
N#Cc1c(NC(=O)CSc2nnc(-c3ccncc3)n2CC2CCCO2)sc2c1CCCC2 (configuration not stated)	TPT1 inhibitor 115 | TPT1 inh confirm inactive | RNase T1 inh inactive
CC(=Nc1ccccc1O)c1sc2ccccc2c1O	TPT1 inhibitor 104, HNF4A DNA FP 38 (not shown: Rpn11 inh) | TPT1 inh confirm 125 | RNase T1 inh 126
CCOc1cccc(/C=N/NS(=O)(=O)c2ccc(C)c([N+](=O)[O-])c2)c1O	TPT1 inhibitor 94.3 | TPT1 inh confirm inactive | RNase T1 inh inactive
Cc1cc(-c2n[nH]c(=S)n2/N=C/c2ccc(Br)s2)n[nH]1	none
COc1ccc(NC(=O)CN(C)C(=O)C2=NN(c3ccccc3)C(=O)CC2)cc1	none (no result: TPT1 inhibitor)
CCN1CCS/C1=C/C=C/C1=[N+](CC)CCS1	TPT1 inhibitor 24.7, Myeloid diff 2 inconclusive | TPT1 inh confirm 25.4 | RNase T1 inh 32.8
O=C(CN1CCCCC1)Nc1ccccc1	none
COc1ccc2nc(/C(C#N)=C\c3ccc(Oc4ccc([N+](=O)[O-])cn4)cc3)[nH]c2c1	none
O=c1c2nncn2c2cccnc2n1CCNc1ncc(C(F)(F)F)cc1Cl	none
CCN1CCc2c(sc(NC(=O)c3ccc(S(=O)(=O)N4CC(C)OC(C)C4)cc3)c2C(N)=O)C1 (configuration not stated)	none (no result: Myeloid diff 2)
CCN1C(=O)[C@@H]2Cc3c([nH]c4ccccc34)C(c3cc(OC)c(OC)c(OC)c3)N2C1=S (some centres not stated)	TPT1 inhibitor 58.0, Myeloid diff 2 active (not shown: Rpn11 inh) | TPT1 inh confirm 64.4 | RNase T1 inh 73.2
COc1cc(C2C(C#N)=C(N)Oc3c2oc(CO)cc3=O)ccc1OC(C)C (configuration not stated)	none
CCN1CCN(Cc2ccc(NC(=O)c3ccc(C)c(/C=C/c4cnc(Nc5cc(N6CCNCC6)nc(C)n5)cn4)c3)cc2C(F)(F)F)CC1	TPT1 inhibitor 77.7 (not shown: Rpn11 inh) | TPT1 inh confirm 83.5 | RNase T1 inh 86.8
Oc1c(/C=C/C=C/C=Nc2ccccc2)sc(=S)n1Cc1ccccc1	TPT1 inhibitor 43.3, HNF4A DNA FP 43.1 (not shown: Rpn11 inh) | TPT1 inh confirm 27.6 | RNase T1 inh 38.9
COCCNC(=O)C1(C)CCCN(C(=O)c2ccccc2OC)C1 (configuration not stated)	none (no result: TPT1 inhibitor)
COc1ccc(CCNC(=O)c2ccc3c(c2)NC(=O)C(CSCc2cc(C)ccc2C)N3)cc1OC (configuration not stated)	TPT1 inhibitor 129 (no result: Myeloid diff 2, Rpn11 inh, HNF4A DNA FP) | TPT1 inh confirm 124 | RNase T1 inh 122
COc1ccc(OC)c(/C=C2\SC(=S)N(Cc3cccnc3)C2=O)c1	TPT1 inhibitor 65 | TPT1 inh confirm 68 | RNase T1 inh 77
OCC[C@H]1C[C@H](O)[C@@H](O)[C@@]2(CCCc3ccccc3O2)O1	none
COc1cc(/C=C2\SC(=S)N(NC(=O)c3cccnc3)C2=O)ccc1O	TPT1 inhibitor 25.4, HNF4A DNA FP 51.9 (not shown: Rpn11 inh) | TPT1 inh confirm 33.8 | RNase T1 inh 42.2
CCN(CC)c1ccc(/C=c2/sc3nnc(-c4ccccc4C)n3c2=O)cc1	TPT1 inhibitor 109.2 (not shown: Rpn11 inh) | TPT1 inh confirm 165.2 | RNase T1 inh 166.7
O=C(COc1ccccc1[N+](=O)[O-])N/N=C/c1ccc(O)c([N+](=O)[O-])c1	TPT1 inhibitor 61 | TPT1 inh confirm inactive | RNase T1 inh inactive
COC(=O)c1ccc(/C=C/c2c(-c3ccsc3)oc3ccc(N4CCOCC4)cc23)cc1	none
COc1ccc(C2=NOC(Cn3nc(C(=O)NCc4cccs4)cc3-c3ccccc3)C2)cc1 (configuration not stated)	none
N#Cc1cc2c(nc1SCC(=O)Nc1sc3c(c1C#N)CCC3)CCC2	none
CCC(C)Nc1nc2c(c(=O)[nH]c(=O)n2C)n1CCCc1ccccc1 (configuration not stated)	none
COc1ccc(C2C(C#N)=C(N)N(c3sc4c(c3C#N)CCCC4)C3=C2C(=O)CC(C)(C)C3)cc1 (configuration not stated)	TPT1 inhibitor 28.2 | TPT1 inh confirm inactive | RNase T1 inh inactive
N#C/C(=C/c1cn[nH]c1-c1ccc(Br)cc1)C(=O)O	none
CCOc1ccc2nc(N3C(=O)/C(=C/c4ccccc4)NC3=S)sc2c1	TPT1 inhibitor 26 (not shown: Rpn11 inh) | TPT1 inh confirm 35 | RNase T1 inh 45
Cc1ccc(NC(=S)NC2CCN(Cc3ccccc3)CC2)cc1	none
O=C(O)CN1C(=O)/C(=C\c2cn(CC(=O)N3CCOCC3)c3ccccc23)SC1=S	TPT1 inhibitor 181 (not shown: Rpn11 inh) | TPT1 inh confirm 150 | RNase T1 inh 144
CC(=O)NN1C(=O)/C(=C\c2ccc(O)cc2)SC1=S	TPT1 inhibitor 36.6, HNF4A DNA FP 82.4 (not shown: Rpn11 inh) | TPT1 inh confirm 40.5 | RNase T1 inh 48.2
O=C(O)CC/C(=C/c1cccc(NC(=O)c2ccccc2Cl)c1)c1nc2ccccc2s1	none (no result: TPT1 inhibitor)
CNc1ccc(-c2cccc(C(=O)N3CCOCC3)c2)cn1	none (no result: TPT1 inhibitor)
COc1ccccc1Cc1c(-c2ccccc2)nc2ccc(Cl)cn12	none (no result: TPT1 inhibitor)
CN(C#N)c1nc(Cl)nc(Nc2cccc(Cl)c2)n1	none
C=CCN1C(=O)[C@@H]2Cc3c([nH]c4ccccc34)C(c3ccc(O)cc3)N2C1=S (some centres not stated)	TPT1 inhibitor 77.9, Myeloid diff 2 active, HNF4A DNA FP 46.0 (not shown: Rpn11 inh) | TPT1 inh confirm 61.9 | RNase T1 inh 72.8
CCN(CC)c1ccc(/C=C(\C#N)C(=O)NCc2ccco2)cc1	TPT1 inhibitor 110.0 (no result: Myeloid diff 2, Rpn11 inh, HNF4A DNA FP) | TPT1 inh confirm 103.7 | RNase T1 inh 113.5
CC(=O)Nc1ccc(NC(=O)C2CCC(N3C(=O)C4C5C=CC(C6CC56)C4C3=O)CC2)cc1 (configuration not stated)	none
COc1ccc(NC(=O)CSc2nc3nc(C)cc(C)c3c(=O)[nH]2)cc1	TPT1 inhibitor 25.0 | TPT1 inh confirm inactive | RNase T1 inh inactive
O=C(Nc1cccc(CNCCc2c[nH]c3ccccc23)c1)c1ccccc1Cl	none
CC(=Nc1cccc(C)c1)c1sc2ccccc2c1O	TPT1 inhibitor 42 | TPT1 inh confirm 68 | RNase T1 inh 80
CC(=O)c1ccc(Nc2ccc([N+](=O)[O-])c3nonc23)cc1	TPT1 inhibitor 29.5 | TPT1 inh confirm 36.6 | RNase T1 inh 52.3
CC(=O)c1cccc(NC(=O)C(C)OC(=O)c2ccc(Br)o2)c1 (configuration not stated)	none (no result: TPT1 inhibitor)
COc1ccc2ccccc2c1/C=N/N1C(=O)CSC1=S	TPT1 inhibitor 27.1 | TPT1 inh confirm inactive | RNase T1 inh inactive
O=C(NC(c1ccc(Cl)cc1)c1cnccn1)C1CCN(CCCOc2ccccc2)CC1 (configuration not stated)	none (no result: TPT1 inhibitor)
CC[n+]1ccc(/C=C/c2c[nH]c3ccccc23)cc1	TPT1 inhibitor 63.6, Myeloid diff 2 inconclusive (not shown: Rpn11 inh) | TPT1 inh confirm 60.1 | RNase T1 inh 67.0
